Experimental data reported in the antibiotic and cytotoxicity screens of Wong et al. (2023).
Among all 39,000 compounds or so, about 500 (1.3%) were called active. Only a selection was taken, and actives are over-represented in it overall.

Tested on: S. aureus RN4220
Test: growth inhibition call (relative growth <= 0.2)
Details: 50 µM

Growth inhibition call, active:
COC(=O)c1c(C)c2c(c(C)c1O)OC(=O)c1c(C)c(Cl)c(O)c(Cl)c1O2
O=C(C[C@@H]1CC[C@@H]2[C@H](COC[C@H](O)CN2C(=O)Nc2cccc(Cl)c2)O1)NCCCN1CCOCC1
CC(C)c1ccc(N2C=Nc3ccc(C(C)C)cc3C2)cc1
CCN1CCN(c2cc3c(cc2F)c(=O)c(C(=O)O)cn3C2CC2)CC1
O=C(NO)c1cn(-c2cccc(C(=O)N3CCC4(CC3)C(=O)NCN4c3ccccc3)c2)nn1
CC[C@H]1OC(=O)[C@H](C)[C@@H](O[C@H]2C[C@@](C)(OC)[C@@H](O)[C@H](C)O2)[C@H](C)[C@@H](O[C@@H]2O[C@H](C)C[C@H](N(C)C)[C@H]2O)[C@](C)(OC)C[C@@H](C)C(=O)[C@H](C)[C@@H](O)[C@]1(C)O
CCCC[P+](CCCC)(CCCC)Cc1ccc(NC(=O)[C@H](Cc2ccc3ccccc3c2)N/C(=N/C2CCCCC2)NC2CCCCC2)cc1
CC1COC2=C1C(=O)C(=O)c1c2ccc2c1CCCC2(C)C (stereo unspecified)
CNC[C@@H]1OCCCC[C@H](C)Oc2ccc(NC(=O)Nc3ccc(C(F)(F)F)cc3)cc2C(=O)N([C@H](C)CO)C[C@H]1C
CC1(C)SC2C(NC(=O)C(NC(=O)N3CCNC3=O)c3ccccc3)C(=O)N2C1C(=O)[O-].[Na+] (stereo unspecified)
CC(C)(C)CC(C)(C)c1ccc(OCCOCC[N+](C)(C)Cc2ccccc2)cc1.[Cl-]
COc1cc(Cc2cnc(N)nc2N)cc(OC)c1OC
CCOc1nc2cccc(C(=O)O[C@@H](C)OC(=O)OC3CCCCC3)c2n1Cc1ccc(-c2ccccc2-c2nn[nH]n2)cc1
O=c1oc2ccccc2c(O)c1Cc1c(O)c2ccccc2oc1=O

Growth inhibition call, inactive:
Cc1ccc(S(=O)(=O)N(C)C[C@@H]2OCCCC[C@@H](C)Oc3ccc(NS(C)(=O)=O)cc3C(=O)N([C@H](C)CO)C[C@@H]2C)cc1
CN1C(=O)c2cc(NC(=O)C3CCC3)ccc2OC[C@@H]2O[C@H](CC(=O)NCCc3ccncc3)CC[C@@H]21
O=C1C=C(O)C(=O)c2ccccc21
C[C@@H]1CN([C@@H](C)CO)C(=O)c2cccc(NS(C)(=O)=O)c2O[C@H]1CN(C)C(=O)Nc1ccc(F)cc1
COC(=O)[C@H](Cc1ccc(-n2cc(C(=O)NO)nn2)cc1)N1C[C@](C)(OC)O[C@@H](Cc2ccccc2)[C@H]1/C=C/C1CC1
C[C@@H]1CN([C@@H](C)CO)C(=O)CCCn2nncc2CO[C@@H]1CN(C)C(=O)Nc1cccc(C(F)(F)F)c1
Cc1noc(C)c1S(=O)(=O)Nc1cccc2c1O[C@@H](CN(C)Cc1ccc(C(=O)O)cc1)[C@@H](C)CN([C@H](C)CO)C2=O
COc1ccc(NC(=O)N(C)C[C@H]2Oc3c(NC(=O)CCCCCC(=O)Nc4ccccc4N)cccc3C(=O)N([C@H](C)CO)C[C@@H]2C)cc1
C[C@@H]1CN([C@@H](C)CO)C(=O)c2cc(NS(=O)(=O)c3ccccc3)ccc2O[C@@H](C)CCCCO[C@H]1CN(C)S(=O)(=O)c1cn(C)cn1
O=C(NO)c1cn(-c2ccc(C[C@H]3C(=O)O[C@@H](Cc4ccccc4)[C@H]4C=C(/C=C/C5CC5)CN43)cc2)nn1
C[C@@H]1CCCCO[C@H](CN(C)C(=O)Nc2ccc(C(F)(F)F)cc2)[C@H](C)CN([C@@H](C)CO)C(=O)c2cc(NS(=O)(=O)c3cn(C)cn3)ccc2O1
C[C@H](CO)N1C[C@H](C)[C@H](CN(C)Cc2ccncc2)Oc2ccc(NC(=O)Nc3ccc(C(F)(F)F)cc3)cc2C1=O
C[C@@H]1CN([C@@H](C)CO)C(=O)Cc2cc(NS(=O)(=O)c3ccccc3)ccc2O[C@@H]1CN(C)Cc1ccc(-c2ccccc2)cc1
Cc1noc(C)c1S(=O)(=O)N(C)C[C@@H]1Oc2ccc(NC(=O)Cn3cnnn3)cc2CC(=O)N([C@H](C)CO)C[C@@H]1C
O=C(C[C@H]1CC[C@H]2[C@@H](COC[C@H](O)CN2C(=O)Nc2cccc(Cl)c2)O1)NCc1ccccc1F
C[C@@H]1CN([C@H](C)CO)C(=O)c2cc(NC(=O)CCC(F)(F)F)ccc2O[C@@H](C)CCCCO[C@@H]1CN(C)Cc1ccccc1
C[C@@H]1CN([C@@H](C)CO)C(=O)c2cc(NC(=O)Nc3ccc4c(c3)OCO4)ccc2O[C@@H](C)CCCCO[C@@H]1CN(C)C(=O)C1CCCCC1
COC(=O)c1c(OC)cc2c(c1C)Oc1c(Cl)c(O)c(Cl)c(C)c1C(=O)O2
C[C@H]1CN([C@@H](C)CO)C(=O)c2cc(NC(=O)Nc3ccc(C(F)(F)F)cc3)ccc2O[C@@H]1CN(C)CC1CCCCC1
COc1ccc(S(=O)(=O)N(C)C[C@H]2Oc3ccc(NS(=O)(=O)c4c(C)noc4C)cc3C(=O)N([C@@H](C)CO)C[C@@H]2C)cc1
CC(C)NC(=O)Nc1ccc2c(c1)C(=O)N([C@H](C)CO)C[C@@H](C)[C@@H](CN(C)Cc1ccc(Cl)c(Cl)c1)OCCCC[C@H](C)O2
C[C@H](CO)N1C[C@H](C)[C@H](CN(C)Cc2cncnc2)Oc2ncc(C#C[C@@H](C)O)cc2C1=O
NNC(=O)c1nc(-c2ccccc2)no1
C[C@@H]1CCCCO[C@@H](CN(C)Cc2ccc(C(=O)O)cc2)[C@@H](C)CN([C@H](C)CO)C(=O)c2cc(NS(=O)(=O)c3ccc(Cl)cc3)ccc2O1
C[C@H](CO)N1C[C@H](C)[C@H](CN(C)C(=O)CCC(F)(F)F)OCCCC[C@H](C)Oc2ccc(NC(=O)Nc3ccccc3)cc2C1=O
CCO[C@@H]1OC(C(=O)N2CCOCC2)=C[C@H](C2CC2)[C@H]1CCCOC(=O)NCCCCCC(=O)NO
CN(C)CCN1C[C@@H]2CN(C(=O)c3cnc[nH]3)C[C@H]2C1=O
COc1ccc2c3c([nH]c2c1)[C@H](CO)N(Cc1ccc(cc1)Cl)C[C@]13CCN(CCc2ccccc2)CC1
CC(C)NC(=O)Nc1ccc2c(c1)C(=O)N([C@H](C)CO)C[C@@H](C)[C@H](CN(C)C(=O)C1CCCCC1)OCCCC[C@H](C)O2
C[C@@H]1CN([C@H](C)CO)C(=O)c2cccc(NC(=O)Nc3cccc4ccccc34)c2O[C@@H]1CN(C)CC1CCCCC1
C[C@@H]1CCCCO[C@@H](CN(C)S(=O)(=O)c2cn(C)cn2)[C@@H](C)CN([C@@H](C)CO)C(=O)c2cc(NC(=O)CCCN(C)C)ccc2O1
CNS(=O)(=O)c1ccc(Cl)c(C(N)=O)c1
C[C@@H]1CN([C@H](C)CO)C(=O)c2cc(NC(=O)Nc3ccc(C(F)(F)F)cc3)ccc2O[C@@H]1CN(C)Cc1ccc(C(F)(F)F)cc1
C[C@@H]1CN([C@@H](C)CO)C(=O)c2cccc(NC(=O)c3ccc(-c4nccs4)cc3)c2O[C@@H]1CN(C)Cc1ccc(Cl)c(Cl)c1
c1ccc(Nc2nc(-c3ccccc3)nc3ccccc23)cc1
C[C@@H]1CN([C@@H](C)CO)C(=O)c2cc(NC(=O)Cn3cnnn3)ccc2O[C@H]1CN(C)CC1CCCCC1
CN1C(=O)c2cc(NS(C)(=O)=O)ccc2OC[C@H]2O[C@@H](CC(=O)N3CCOCC3)CC[C@H]21
Clc1ccc(COC(Cn2ccnc2)c2ccc(Cl)cc2Cl)c(Cl)c1.O=[N+]([O-])O (stereo unspecified)
C[C@H](CO)N1C[C@H](C)[C@@H](CN(C)S(=O)(=O)c2cccs2)OCCCC[C@H](C)Oc2ccc(NC(=O)Nc3cccc4ccccc34)cc2C1=O
O=C(C[C@H]1CC[C@H]2[C@@H](COC[C@H](O)CN2C(=O)Nc2cccc(Cl)c2)O1)NCCCN1CCOCC1
C[C@@H]1CN([C@@H](C)CO)C(=O)CCCn2nncc2CO[C@H]1CN(C)C(=O)Nc1cccc(C(F)(F)F)c1
CCC[C@H]1CN(S(=O)(=O)c2c(C)cc(C)c3nonc23)C[C@@H]1N
Cc1cc(C(C)(C)C)c(O)c(C(C)(C)C)c1
C[C@H](CO)N1C[C@H](C)[C@H](CN(C)Cc2ccccc2C(F)(F)F)OCc2ccccc2-c2ccccc2C1=O
C[C@@H]1CN([C@H](C)CO)C(=O)c2c(c3ccccc3n2C)-c2ccccc2CO[C@H]1CN(C)S(C)(=O)=O
CNC[C@@H]1Oc2ccc(NS(=O)(=O)c3cn(C)cn3)cc2C(=O)N([C@@H](C)CO)C[C@@H]1C
Cc1noc(C)c1NC(=O)N(C)C[C@H]1OCCCC[C@@H](C)Oc2ccc(NC(=O)CCC(F)(F)F)cc2C(=O)N([C@@H](C)CO)C[C@@H]1C
COc1ccccc1C#Cc1cnc2c(c1)C(=O)N([C@@H](C)CO)C[C@H](C)[C@@H](CN(C)S(=O)(=O)c1cn(C)cn1)O2
CS(=O)(=O)N1CCC2(CC1)OCCO2
C[C@@H]1CN([C@H](C)CO)C(=O)c2cccc(NC(=O)NC3CCCCC3)c2O[C@H]1CN(C)C(=O)Nc1cccc2ccccc12
Cc1ccc(CN)cc1Cl
C[C@@H]1CN([C@@H](C)CO)C(=O)c2cc(NS(=O)(=O)c3ccc(F)cc3)ccc2O[C@H]1CN(C)C(=O)Nc1ccc(C(F)(F)F)cc1
C[C@@H](NC(=O)COc1ccccc1)C(=O)O
CCn1cnc2c(=O)[nH][nH]c(=O)c21
COc1cccc(-c2cnc3c(c2)C(=O)N([C@H](C)CO)C[C@H](C)[C@H](CN(C)S(=O)(=O)c2cn(C)cn2)O3)c1
COc1cccc(S(=O)(=O)N(C)C[C@H]2OCc3cnnn3CCCC(=O)N([C@@H](C)CO)C[C@@H]2C)c1
OCc1cn(-c2ccccc2)nn1
